# Screening results as filed in PubChem.
# Pf Dd2 growth: inhibitors of Plasmodium falciparum Dd2 growth; P. falciparum Dd2 growth, SYBR Green, 72 h; hits give low values; activity change, % at 10 µM; 2.3% of 94,000 active; in the data active means activity change below about -80%; inconclusive means no clear call, values can overlap the other calls
# C diff growth: blocks growth of Clostridium difficile | 0.25% of 86,000 active | Clostridium difficile clinical isolate growth, OD600, 24 h; hits give low values | growth activity, negative = inhibition, % at 16 µg/mL (by protocol);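 active means mean growth activity at or below -80% and every replicate also at or below -80%; inconclusive means mean at or below -80% but some replicate above -80%; inactive means mean growth activity above -80%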
# T cruzi growth-1: T. cruzi proliferation inhibition. T. cruzi beta-gal in NIH3T3, GalScreen luminescence, 90 h. 5.9% of 77,000 active. inhibition, % at 8.34 µM;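 active means mean inhibition above about 93%, with at least 55% of replicates each passing it, limit read from the data, passing the limit was not always enough; inconclusive means only one of those two conditions holds; inactive means neither condition holds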
# T cruzi growth-2: blocks T. cruzi growth in NIH3T3 host cells. inhibition, % at 8.35 µM. shares compounds with T cruzi growth-1. T. cruzi beta-gal in NIH3T3, GalScreen luminescence, 90 h. AID 651739. 72% of 5,600 active;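 active means mean replicate inhibition above about 95% and at least 55% of replicates individually reaching it, limit read from the data; inconclusive means only one of the two criteria is met; inactive means neither criterion is met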
# T cruzi growth-3: Trypanosoma cruzi proliferation inhibition; shares compounds with T cruzi growth-1; T. cruzi beta-gal in NIH3T3, GalScreen luminescence, 90 h; inhibition, % at 2.09 µM; 21% of 5,600 active;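 active means mean inhibition above about 95%, with at least 55% of replicates also reaching it, limit read from the data; inconclusive means meets just one of the two conditions; inactive means meets neither condition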
# 3T3 cytotox: kills mouse NIH/3T3 fibroblasts; shares compounds with T cruzi growth-1; NIH/3T3 viability, CellTiter-Glo ATP luminescence, 90 h; cytotoxicity (signal decrease), % at 8.35 µM; 14% of 5,600 active;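 active means mean signal decrease across replicates above about 35% based on untreated-well scatter, with enough replicates individually passing, limit read from the data; inconclusive means no rule stated though some were filed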
# NIH3T3 tox 2: cytotoxicity in mouse NIH/3T3 fibroblasts. shares compounds with T cruzi growth-1. NIH/3T3 viability, CellTiter-Glo ATP luminescence, 90 h. inhibition, % at 24.9 µM. 56% of 5,600 active;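 active means mean loss of cell viability signal at or above a set limit, and enough replicates individually reaching it; inconclusive means meets only the mean limit or only the replicate share; inactive means meets neither condition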
# Hits are given with their value; n = inactive; u = inconclusive; x = not tested or not shown; + = active, no number. In the library only some 6.7% were active in any assay of this set; here they are far more common.
SMILES,Pf Dd2 growth,C diff growth,T cruzi growth-1,T cruzi growth-2,T cruzi growth-3,3T3 cytotox,NIH3T3 tox 2
Cc1ccc(S(=O)(=O)N(C)C[C@H]2OCCCC[C@H](C)Oc3ccc(NS(=O)(=O)c4ccc(Cl)cc4)cc3C(=O)N([C@@H](C)CO)C[C@H]2C)cc1,n,n,u,103.9,107.6,n,n
C[C@H]1CN([C@@H](C)CO)S(=O)(=O)c2ccc(-c3ccncc3)cc2O[C@H]1CN(C)C(=O)CC1CC1,n,n,n,x,x,x,x
CCCNC(=O)C[C@@H]1CC[C@@H]2[C@H](COc3ccc(NC(=O)c4cscn4)cc3C(=O)N2C)O1,n,n,n,x,x,x,x
C[C@@H]1CN([C@H](C)CO)C(=O)c2cc(NC(=O)Nc3ccc(F)cc3)ccc2O[C@@H](C)CCCCO[C@H]1CN(C)S(=O)(=O)c1cccs1,n,n,n,x,x,x,x
O=C(Nc1ccc(F)cc1)N1CCCCN2[C@H](CO)[C@H](c3ccc(C#CC4CC4)cc3)[C@@H]2C1,n,n,106,107,n,n,n
C[C@@H]1CCCCO[C@@H](CN(C)Cc2ccccc2)[C@H](C)CN([C@H](C)CO)C(=O)c2cc(NC(=O)CCC(F)(F)F)ccc2O1,n,n,n,x,x,x,x
O=C(NCC[C@H]1CC[C@H](NS(=O)(=O)Cc2ccccc2)[C@H](CO)O1)C1CCC1,n,x,n,x,x,x,x
COc1cccc(C#Cc2ccc([C@@H]3[C@@H](C#N)N(C(=O)C4CCCC4)[C@@H]3CO)cc2)c1,n,n,x,x,x,x,x
C[C@@H]1CN([C@@H](C)CO)C(=O)Cc2cc(NC(=O)Nc3ccc(C(F)(F)F)cc3)ccc2O[C@@H]1CN(C)C(=O)NC1CCCCC1,n,n,n,x,x,x,x
C[C@@H]1CCCCO[C@@H](CN(C)CC2CCCCC2)[C@H](C)CN([C@@H](C)CO)C(=O)c2cc(NC(=O)CCC(F)(F)F)ccc2O1,n,n,u,u,n,n,n
C[C@@H]1CCCCO[C@@H](CN(C)C(=O)Nc2ccc(F)cc2)[C@@H](C)CN([C@H](C)CO)C(=O)c2cc(NC(=O)Nc3cccc4ccccc34)ccc2O1,n,n,103,n,n,n,n
O=C(NCC1CC1)[C@@H]1[C@@H](CO)[C@@H]2Cn3c(ccc(-c4cccnc4)c3=O)[C@H]1N2C(=O)C1CCC1,n,n,n,x,x,x,x
C[C@@H]1CCCCO[C@H](CN(C)S(C)(=O)=O)[C@H](C)CN([C@@H](C)CO)C(=O)c2cc(NC(=O)Cc3ccccc3)ccc2O1,n,n,n,x,x,x,x
N#C[C@H]1[C@@H](c2ccc(-c3ccccc3F)cc2)[C@@H](CO)N1C(=O)C1CC1,n,n,104.0,106.7,n,n,u
C[C@H]1CN([C@@H](C)CO)S(=O)(=O)c2ccc(C3=CCCCC3)cc2O[C@@H]1CN(C)C(=O)C1CCC1,n,n,n,x,x,x,x
COC(=O)[C@@H]1[C@@H](CO)[C@@H]2Cn3c(ccc(-c4ccccc4OC)c3=O)[C@@H]2N1CC1CCCC1,x,n,+,n,n,n,33
O=C(C[C@@H]1C[C@H]2c3cc(NS(=O)(=O)c4ccc(F)cc4)ccc3O[C@H]2[C@H](CO)O1)NCc1ccccc1,n,x,n,x,x,x,x
C/C=C/c1cnc2c(c1)C(=O)N([C@@H](C)CO)C[C@H](C)[C@@H](CN(C)S(=O)(=O)c1cn(C)cn1)O2,n,x,x,x,x,x,x
C[C@@H]1CCCCO[C@H](CN(C)Cc2ccccc2)[C@@H](C)CN([C@@H](C)CO)C(=O)c2cc(NS(=O)(=O)c3ccc(Cl)cc3)ccc2O1,n,n,106,95,n,n,104
COc1cccc(NC(=O)N(C)C[C@@H]2Oc3cc(C#CC4(O)CCCC4)ccc3S(=O)(=O)N([C@H](C)CO)C[C@@H]2C)c1,n,n,x,x,x,x,x
C[C@H](CO)N1C[C@H](C)[C@H](CN(C)Cc2ccc(-c3ccccc3)cc2)Oc2ccc(NS(=O)(=O)c3cccs3)cc2C1=O,n,n,n,x,x,x,x
C[C@@H]1CN([C@@H](C)CO)C(=O)c2cc(NC(=O)Nc3ccccc3)ccc2O[C@@H](C)CCCCO[C@@H]1CN(C)CC1CCCCC1,n,n,u,101,n,n,104
C[C@@H]1CN([C@H](C)CO)C(=O)c2cc(NS(C)(=O)=O)ccc2O[C@@H](C)CCCCO[C@H]1CN(C)Cc1ccc(Cl)c(Cl)c1,n,n,n,x,x,x,x
NCC[C@@H]1CC[C@@H](NS(=O)(=O)Cc2ccccc2)[C@H](CO)O1,n,x,n,x,x,x,x
C[C@@H]1CCCCO[C@H](CN(C)Cc2ccccc2)[C@@H](C)CN([C@@H](C)CO)C(=O)c2cc(NS(=O)(=O)c3ccccc3)ccc2O1,n,x,n,x,x,x,x
CCCC#Cc1ccc([C@@H]2[C@@H](CO)N(C(=O)C3CCCC3)[C@H]2C#N)cc1,n,n,100,97,98,n,n
